Counter-ions that a name gives are not always drawn.
Legend:
Assay in all cases: lowest phenotypically active concentration; higher = less potent
Details in all cases: treatment time: 24 h
A549-CANX-COX4 = test system: A549-CANX-COX4
Outline: (§1)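 Fifteen reporter lines derived from A549, HepG2 and WPMY1 cells by gene editing, carrying BFP for segmentation plus GFP and RFP/FusionRed markers, were exposed to 0.3, 1, 3 or 9 µM for 24 h in four wells each and imaged live. Live-cell features from each well were normalised to solvent control wells. A well set counted as deviating when ≥3 of 4 wells lay beyond the 95th percentile of control Euclidean distances, and as reproducible when the median replicate Pearson correlation exceeded the 95th percentile of non-replicates. Phenotypic activity was assigned only when both criteria were met.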

WPMY1-ACTB-RAB5A = test system: WPMY1-ACTB-RAB5A
Outline: as §1

HepG2-GM130-SQSTM1 = test system: HepG2-GM130-SQSTM1
Outline: as §1

HepG2-TUBA1B-RELA = test system: HepG2-TUBA1B-RELA
Outline: as §1

A549-TUBA1B-RELA = test system: A549-TUBA1B-RELA
Outline: as §1

WPMY1-TP53BP1-CLTA = test system: WPMY1-TP53BP1-CLTA
Outline: as §1

HepG2-ACTB-RAB5A = test system: HepG2-ACTB-RAB5A
Outline: as §1

HepG2-TP53BP1-CLTA = test system: HepG2-TP53BP1-CLTA
Outline: as §1

WPMY1-TUBA1B-RELA = test system: WPMY1-TUBA1B-RELA
Outline: as §1

A549-TP53BP1-CLTA = test system: A549-TP53BP1-CLTA
Outline: as §1

N=C(N)NC(=N)NCCc1ccccc1 [phenformin]
lowest phenotypically active concentration (A549-CANX-COX4): 9 µM

N=C1NC(=O)/C(=C\c2ccc(O)cc2)S1 [Mirin]
lowest phenotypically active concentration (WPMY1-ACTB-RAB5A): 9 µM

Cc1nc2sccn2c(=O)c1CCN1CCC(=C(c2ccc(F)cc2)c2ccc(F)cc2)CC1 [Ritanserin]
lowest phenotypically active concentration (HepG2-GM130-SQSTM1): 9 µM | lowest phenotypically active concentration (HepG2-TUBA1B-RELA): 9 µM

Cc1cccc(CN2CCN(C(c3ccccc3)c3ccc(Cl)cc3)CC2)c1 (stereo unspecified) [Meclizine dihydrochloride]
lowest phenotypically active concentration (HepG2-TUBA1B-RELA): 9 µM

Cc1cc2sc(NC(=O)Cc3ccccc3)nc2cc1Cl
lowest phenotypically active concentration (A549-TUBA1B-RELA): 9 µM

CCc1ccc(/C=C/C(=O)Nc2ccc(C(C)=O)cc2)o1 [Heclin]
lowest phenotypically active concentration (A549-TUBA1B-RELA): 9 µM

CC[C@H](Nc1ncnc2[nH]cnc12)c1nc2cccc(F)c2c(=O)n1-c1ccccc1 [idelalisib]
lowest phenotypically active concentration (WPMY1-ACTB-RAB5A): 9 µM

CC(C)(C)c1ccc(S(=O)(=O)/C=C/C#N)cc1
lowest phenotypically active concentration (HepG2-GM130-SQSTM1): 9 µM | lowest phenotypically active concentration (HepG2-TUBA1B-RELA): 9 µM | lowest phenotypically active concentration (WPMY1-TP53BP1-CLTA): 9 µM

Cc1cccc(-c2nn(C(=S)Nc3ccccc3)cc2-c2ccnc3ccccc23)n1
lowest phenotypically active concentration (A549-CANX-COX4): 9 µM | lowest phenotypically active concentration (A549-TUBA1B-RELA): 3 µM | lowest phenotypically active concentration (HepG2-ACTB-RAB5A): 9 µM | lowest phenotypically active concentration (HepG2-GM130-SQSTM1): 9 µM | lowest phenotypically active concentration (HepG2-TP53BP1-CLTA): 9 µM | lowest phenotypically active concentration (HepG2-TUBA1B-RELA): 9 µM | lowest phenotypically active concentration (WPMY1-ACTB-RAB5A): 9 µM | lowest phenotypically active concentration (WPMY1-TP53BP1-CLTA): 1 µM | lowest phenotypically active concentration (WPMY1-TUBA1B-RELA): 9 µM

CC(C)(C)c1cc(/C=C(\C#N)C(N)=S)cc(C(C)(C)C)c1O
lowest phenotypically active concentration (A549-CANX-COX4): 9 µM | lowest phenotypically active concentration (A549-TP53BP1-CLTA): 9 µM | lowest phenotypically active concentration (HepG2-ACTB-RAB5A): 9 µM | lowest phenotypically active concentration (HepG2-GM130-SQSTM1): 9 µM | lowest phenotypically active concentration (HepG2-TP53BP1-CLTA): 9 µM | lowest phenotypically active concentration (HepG2-TUBA1B-RELA): 9 µM | lowest phenotypically active concentration (WPMY1-TP53BP1-CLTA): 9 µM

Nc1ncnc2c1ncn2[C@@H]1O[C@H](CO)[C@@H](O)[C@H]1O [Adenosine]
lowest phenotypically active concentration (HepG2-ACTB-RAB5A): 9 µM

S=c1[nH]cnc2nc[nH]c12 [mercaptopurine]
lowest phenotypically active concentration (HepG2-ACTB-RAB5A): 9 µM | lowest phenotypically active concentration (HepG2-TUBA1B-RELA): 9 µM | lowest phenotypically active concentration (WPMY1-TUBA1B-RELA): 9 µM

CCCc1cc2c(N3CCN(C4=NCC(C)(C)S4)CC3)ncnc2s1 [MI 2 dihydrochloride]
lowest phenotypically active concentration (HepG2-ACTB-RAB5A): 9 µM | lowest phenotypically active concentration (HepG2-GM130-SQSTM1): 9 µM | lowest phenotypically active concentration (HepG2-TP53BP1-CLTA): 9 µM | lowest phenotypically active concentration (WPMY1-ACTB-RAB5A): 3 µM

C[C@@H]1CN(Cc2ccc(F)cc2)[C@@H](C)CN1C(=O)c1cc2c(C(=O)C(=O)N(C)C)cn(C)c2cc1Cl [SCIO 469 hydrochloride]
lowest phenotypically active concentration (HepG2-ACTB-RAB5A): 9 µM | lowest phenotypically active concentration (HepG2-TP53BP1-CLTA): 9 µM | lowest phenotypically active concentration (HepG2-TUBA1B-RELA): 9 µM | lowest phenotypically active concentration (WPMY1-ACTB-RAB5A): 1 µM

O=C(Nc1ccccc1)N1CCN(c2nc(-c3ccccc3)ns2)CC1
lowest phenotypically active concentration (HepG2-TP53BP1-CLTA): 9 µM | lowest phenotypically active concentration (HepG2-TUBA1B-RELA): 9 µM

CCOc1nc(NC(=O)Cc2cc(OC)ccc2OC)cc(N)c1C#N
lowest phenotypically active concentration (A549-TUBA1B-RELA): 9 µM

COc1ccc(-n2c(SCCCN3C(=O)c4cccc5cccc(c45)C3=O)nnc2-c2ccncc2)cc1
lowest phenotypically active concentration (A549-TUBA1B-RELA): 3 µM

Cc1cc(C)c(C)c(S(=O)(=O)Nc2ccc(N3CC[C@H](C(=O)O)C3)c3ccccc23)c1C
lowest phenotypically active concentration (HepG2-GM130-SQSTM1): 9 µM

C[C@H](NC(=O)[C@@H](O)c1cc(F)cc(F)c1)C(=O)N[C@@H]1C(=O)N(C)c2ccccc2-c2ccccc21
lowest phenotypically active concentration (WPMY1-ACTB-RAB5A): ≤ 0.3 µM

CC(C)(C)c1ccc(C(=O)Nc2cn3cc(-n4ccnc4)ccc3n2)cc1
lowest phenotypically active concentration (HepG2-ACTB-RAB5A): 3 µM

COc1ccc(CC2c3cc(OC)c(OC)cc3CC[N+]2(C)CCC(=O)OCCCCCOC(=O)CC[N+]2(C)CCc3cc(OC)c(OC)cc3C2Cc2ccc(OC)c(OC)c2)cc1OC (stereo unspecified) [Atracurium besilate]
lowest phenotypically active concentration (HepG2-GM130-SQSTM1): 3 µM | lowest phenotypically active concentration (WPMY1-ACTB-RAB5A): 3 µM

CCc1c(C(=O)Nc2cc(S(=O)(=O)N(CC)CC)ccc2O)[nH]c(C)c1C(C)=O
lowest phenotypically active concentration (HepG2-ACTB-RAB5A): 9 µM

CC1=C(/C=C/C(C)=C/C=C/C(C)=C/C(=O)O)C(C)(C)CCC1 [isotretinoin]
lowest phenotypically active concentration (WPMY1-TP53BP1-CLTA): 3 µM

O=C(/C=C/c1ccc(O)cc1)c1ccc(O)cc1O [Isoliquiritigenin]
lowest phenotypically active concentration (A549-TUBA1B-RELA): 9 µM | lowest phenotypically active concentration (HepG2-GM130-SQSTM1): 9 µM | lowest phenotypically active concentration (WPMY1-TP53BP1-CLTA): 9 µM

COCCCOc1ccnc(CS(=O)c2nc3ccccc3[nH]2)c1C (stereo unspecified) [rabeprazole]
lowest phenotypically active concentration (HepG2-ACTB-RAB5A): 9 µM | lowest phenotypically active concentration (HepG2-TUBA1B-RELA): 9 µM

O=c1c(O)c(-c2ccc(O)cc2)oc2cc(O)cc(O)c12 [Kaempferol]
lowest phenotypically active concentration (WPMY1-TP53BP1-CLTA): 9 µM

c1ccc(-c2n[nH]cc2-c2ccnc3ccccc23)nc1
lowest phenotypically active concentration (A549-TUBA1B-RELA): 9 µM | lowest phenotypically active concentration (HepG2-GM130-SQSTM1): 9 µM | lowest phenotypically active concentration (HepG2-TP53BP1-CLTA): 9 µM | lowest phenotypically active concentration (WPMY1-ACTB-RAB5A): 9 µM

NC(=O)c1ccc(I)c([N+](=O)[O-])c1
lowest phenotypically active concentration (HepG2-GM130-SQSTM1): 9 µM

CC(C)NCC(O)COc1ccc(CC(N)=O)cc1 (stereo unspecified) [atenolol-()]
lowest phenotypically active concentration (WPMY1-TP53BP1-CLTA): 9 µM

COc1ccc(S(=O)(=O)ON=C2C=C(C)C(=O)C(C)=C2)cc1
lowest phenotypically active concentration (A549-TUBA1B-RELA): 9 µM | lowest phenotypically active concentration (WPMY1-TUBA1B-RELA): 9 µM

C[C@H](NC(=O)c1sccc1OCc1ccc(Cl)cc1)c1ccccc1
lowest phenotypically active concentration (A549-TP53BP1-CLTA): 9 µM | lowest phenotypically active concentration (WPMY1-ACTB-RAB5A): ≤ 0.3 µM | lowest phenotypically active concentration (WPMY1-TP53BP1-CLTA): 3 µM

CC(C)[C@@H](C)/C=C/[C@@H](C)[C@H]1CC[C@H]2C3=CC=C4C[C@@H](O)CC[C@]4(C)[C@H]3CC[C@]12C [Ergosterine]
lowest phenotypically active concentration (A549-TUBA1B-RELA): 9 µM | lowest phenotypically active concentration (HepG2-GM130-SQSTM1): 9 µM

COc1cc(-c2cn(C)c(=O)c3cnccc23)c(OC)cc1CN(C)C
lowest phenotypically active concentration (A549-TP53BP1-CLTA): 9 µM | lowest phenotypically active concentration (HepG2-ACTB-RAB5A): 9 µM | lowest phenotypically active concentration (HepG2-GM130-SQSTM1): 9 µM | lowest phenotypically active concentration (HepG2-TUBA1B-RELA): 9 µM | lowest phenotypically active concentration (WPMY1-TUBA1B-RELA): 9 µM

CC(C)N(CCCNC(=O)Nc1ccc(C(C)(C)C)cc1)C[C@H]1O[C@@H](n2ccc3c(N)ncnc32)[C@H](O)[C@@H]1O
lowest phenotypically active concentration (HepG2-ACTB-RAB5A): 9 µM | lowest phenotypically active concentration (HepG2-GM130-SQSTM1): ≤ 0.3 µM | lowest phenotypically active concentration (HepG2-TP53BP1-CLTA): 1 µM | lowest phenotypically active concentration (HepG2-TUBA1B-RELA): ≤ 0.3 µM | lowest phenotypically active concentration (WPMY1-TUBA1B-RELA): 3 µM

Nc1nnc(Sc2ncc([N+](=O)[O-])s2)s1
lowest phenotypically active concentration (A549-TUBA1B-RELA): 9 µM

O=c1cc(N2CCOCC2)oc2c1ccc1ccccc12
lowest phenotypically active concentration (WPMY1-TUBA1B-RELA): 9 µM

Cc1ccc(-n2sc3ccccc3c2=O)cc1
lowest phenotypically active concentration (HepG2-GM130-SQSTM1): 9 µM | lowest phenotypically active concentration (WPMY1-ACTB-RAB5A): 9 µM

O=C(O)COc1ccc(Br)cc1/C=C1\SC(=S)N(Cc2cccnc2)C1=O
lowest phenotypically active concentration (HepG2-GM130-SQSTM1): 3 µM

Clc1ccc(C(c2ccc(Cl)cc2)[n+]2ccn(CC(OCc3ccc(Cl)cc3Cl)c3ccc(Cl)cc3Cl)c2)cc1 (stereo unspecified) [Calmidazolium chloride]
lowest phenotypically active concentration (HepG2-ACTB-RAB5A): 3 µM | lowest phenotypically active concentration (HepG2-TUBA1B-RELA): 3 µM | lowest phenotypically active concentration (WPMY1-TUBA1B-RELA): 3 µM

O=C(O)[C@H]1CCCC[C@H]1C(=O)N1CCc2ccccc2[C@H]1CN1C(=O)c2ccccc2C1=O
lowest phenotypically active concentration (HepG2-ACTB-RAB5A): 9 µM | lowest phenotypically active concentration (HepG2-GM130-SQSTM1): 9 µM | lowest phenotypically active concentration (HepG2-TUBA1B-RELA): 9 µM

CC(C)N(CCCNC(=O)Nc1ccc(C(C)(C)C)cc1)C[C@H]1O[C@@H](n2cc(Br)c3c(N)ncnc32)[C@H](O)[C@@H]1O
lowest phenotypically active concentration (A549-TP53BP1-CLTA): 3 µM | lowest phenotypically active concentration (HepG2-ACTB-RAB5A): 3 µM | lowest phenotypically active concentration (HepG2-GM130-SQSTM1): 3 µM | lowest phenotypically active concentration (HepG2-TP53BP1-CLTA): 1 µM | lowest phenotypically active concentration (HepG2-TUBA1B-RELA): 9 µM | lowest phenotypically active concentration (WPMY1-ACTB-RAB5A): 3 µM | lowest phenotypically active concentration (WPMY1-TP53BP1-CLTA): 9 µM | lowest phenotypically active concentration (WPMY1-TUBA1B-RELA): 9 µM

Cc1cc2c(s1)Nc1ccccc1N=C2N1CCN(C)CC1 [Olanzapine]
lowest phenotypically active concentration (HepG2-TUBA1B-RELA): 9 µM

CN/C(=C/[N+](=O)[O-])NCCSCc1csc(CN(C)C)n1 [nizatidine]
lowest phenotypically active concentration (HepG2-TP53BP1-CLTA): 1 µM

O=S(=O)(NCCCCCCc1ccccc1)c1cccc2c(Cl)cccc12
lowest phenotypically active concentration (HepG2-TUBA1B-RELA): ≤ 0.3 µM | lowest phenotypically active concentration (WPMY1-ACTB-RAB5A): ≤ 0.3 µM

CC(C)C[C@H](NC(=O)OCC1c2ccccc2-c2ccccc21)C(=O)O
lowest phenotypically active concentration (WPMY1-ACTB-RAB5A): 9 µM

Nc1ncnc2c1c(COc1cccc(Cl)c1)nn2C1CCOCC1
lowest phenotypically active concentration (HepG2-TP53BP1-CLTA): 9 µM

CCOc1ccc2nc(S(N)(=O)=O)sc2c1 [ethoxzolamide]
lowest phenotypically active concentration (HepG2-GM130-SQSTM1): 9 µM

CNC(=C[N+](=O)[O-])NCCSCc1ccc(CN(C)C)o1 [ranitidine]
lowest phenotypically active concentration (HepG2-GM130-SQSTM1): 1 µM

O=[N+]([O-])c1cc(Cl)ccc1S(=O)(=O)c1ccccc1
lowest phenotypically active concentration (HepG2-GM130-SQSTM1): 3 µM

CC1(C)CC(=O)c2c(S(C)(=O)=O)sc(Cl)c2C1
lowest phenotypically active concentration (HepG2-GM130-SQSTM1): 1 µM

CCN1C(=O)NC(c2ccccc2)C1=O (stereo unspecified) [ethotoin]
lowest phenotypically active concentration (WPMY1-ACTB-RAB5A): 3 µM

O=C(Nc1ccccc1)N1CCC(Cc2cnc3ccccc3c2)CC1
lowest phenotypically active concentration (HepG2-TP53BP1-CLTA): 9 µM | lowest phenotypically active concentration (HepG2-TUBA1B-RELA): 9 µM
